Assay [1] is described as follows: ATG_ISRE_CIS: Attagene CIS-FACTORIAL HepG2 Assay for human Interferon Regulatory Factor 1 (IRF1) binding to an Interferon-Stimulated Response Element (ISRE) (AID 2282948). The conditions noted are these: HepG2 ISRE cis-reporter (Attagene), mRNA transcription readout; actives raise or lower the signal. Summed up: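 Uses HepG2 liver cells transfected with cis-regulated reporters and measures mRNA 24 h post-dosing through RT-PCR, primer-extension labelling and capillary electrophoresis, with DMSO as negative control.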

Assay [2] is described as follows: ATG_M_32_CIS: Attagene CIS-FACTORIAL HepG2 Assay for M32 Transcription Factor (Internal Marker) (AID 2282949).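 Note: background control marker of the multiplexed CIS panel rather than a real target.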 The conditions noted are these: HepG2 Attagene cis-factorial M32 reporter, mRNA; actives raise or lower the signal. Summed up:
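Using DMSO as baseline, bidirectional curve fits were applied to reporter mRNA signals. These came from transiently transfected HepG2 cells exposed for 24 h, with RNA analysed by RT-PCR, FAM primer extension, HpaI digestion and CE.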

Assay [3] can be described thus: ATG_M_06_CIS: Attagene CIS-FACTORIAL HepG2 Assay for M06 Transcription Factor (Internal Marker) (AID 2282950). The following applies: HepG2 Attagene CIS-FACTORIAL M06 internal marker reporter; actives raise or lower the signal. The procedure, abridged:
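Steps: transfect HepG2 with multiplexed cis-element reporter constructs; dose chemical 24 h; extract RNA with DNase treatment; reverse-transcribe, PCR-amplify, 6-FAM label, HpaI digest; separate fragments by capillary electrophoresis. Activity fitted both directions versus DMSO.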

The target of assay [4] is Hepatocyte nuclear factor 6 (Homo sapiens) (UniProt Q9UBC0). Put plainly: ATG_HNF6_CIS: Attagene CIS-FACTORIAL HepG2 Assay for human Hepatocyte Nuclear Factor 6 (HNF6) (AID 2282952). The conditions noted are these: HepG2 Attagene cis-factorial HNF6 reporter transcription; actives raise or lower the signal. The procedure, abridged: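 First, HepG2 cells were transfected with the multiplexed cis reporter library and dosed with chemical for 24 h. Next, RNA was reverse-transcribed, PCR-amplified and fluorescently labelled. Finally, HpaI-digested fragments were read by capillary electrophoresis.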

The target in assay [5] is Heat shock factor protein 1 (Homo sapiens) (UniProt Q00613). Put plainly: ATG_HSE_CIS: Attagene CIS-FACTORIAL HepG2 Assay for human Heat Shock Transcription Factor 1 (HSE) (AID 2282953). The following applies: HepG2 HSE cis-reporter, Attagene RNA transcription; actives raise or lower the signal. The procedure, abridged: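 Cells were transfected with cis-element-driven reporter constructs, dosed for 24 h, then total RNA was reverse-transcribed and reporter cDNA amplified, FAM-labelled and digested with HpaI. Fragments were resolved by capillary electrophoresis; gain or loss was fitted against DMSO.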

Assay [6] in a line: ATG_MRE_CIS: Attagene CIS-FACTORIAL HepG2 Assay for human Metal Responsive Element (MRE) (AID 2282954). The following applies: HepG2 MRE cis-reporter transcription, Attagene multiplex; actives raise or lower the signal. The procedure, abridged: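 Readout: capillary electrophoresis of 6-FAM-labelled, HpaI-digested RT-PCR reporter products. System: HepG2 cells carrying transient multiplexed cis reporters, dosed 24 h. Analysis: bidirectional fit, DMSO baseline.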

Assay [7] in a line: ATG_PBREM_CIS: Attagene CIS-FACTORIAL HepG2 Assay for human Phenobarbital-responsive Enhancer Module (PBREM) (AID 2282955). The following applies: HepG2 PBREM cis-reporter, Attagene multiplexed transcription; actives raise or lower the signal. The procedure, abridged: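 HepG2 cells transiently transfected with multiple cis-regulated reporter transcription units; endogenous factor activity at the PBREM element measured as reporter mRNA 24 h after dosing, via RT-PCR and capillary electrophoresis of fluorescent fragments; bidirectional fitting versus DMSO.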

The target in assay [8] is Paired box protein Pax-6 (Homo sapiens) (UniProt P26367). In words: ATG_Pax6_CIS: Attagene CIS-FACTORIAL HepG2 Assay for human Paired Box 6 (PAX6) (AID 2282956). The following applies: HepG2 CIS-FACTORIAL PAX6 reporter transcription, RNA readout; actives raise or lower the signal. The procedure, abridged: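 DMSO-referenced bidirectional fits of reporter mRNA fluorescence; HepG2 with transient cis-promoter MRTUs, 24 h post-dose, RT-PCR plus capillary electrophoresis detection.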

Assay [9] concerns the target Hypoxia-inducible factor 1-alpha (Homo sapiens) (UniProt Q16665). In words: ATG_HIF1a_CIS: Attagene CIS-FACTORIAL HepG2 Assay for human Hypoxia Inducible Factor 1 (HIF1A) (AID 2282951). The conditions noted are these: HepG2 Attagene cis-factorial HIF1a reporter transcription; actives raise or lower the signal. The procedure, abridged:
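HepG2 cells transiently transfected with multiplexed cis-promoter reporter units; reporter mRNA read 24 h after dosing by RT-PCR, 6-FAM primer-extension labelling, HpaI digestion and capillary electrophoresis. Bidirectional fit versus DMSO baseline.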

The source made the active and inactive calls. Rule for the calls: active = hit-call score of the fitted dose curve at least 0.9, where 1 is the maximum; inactive = score below 0.9.

Sequence of Hypoxia-inducible factor 1-alpha (Homo sapiens) (Q16665 whole entry, looked up): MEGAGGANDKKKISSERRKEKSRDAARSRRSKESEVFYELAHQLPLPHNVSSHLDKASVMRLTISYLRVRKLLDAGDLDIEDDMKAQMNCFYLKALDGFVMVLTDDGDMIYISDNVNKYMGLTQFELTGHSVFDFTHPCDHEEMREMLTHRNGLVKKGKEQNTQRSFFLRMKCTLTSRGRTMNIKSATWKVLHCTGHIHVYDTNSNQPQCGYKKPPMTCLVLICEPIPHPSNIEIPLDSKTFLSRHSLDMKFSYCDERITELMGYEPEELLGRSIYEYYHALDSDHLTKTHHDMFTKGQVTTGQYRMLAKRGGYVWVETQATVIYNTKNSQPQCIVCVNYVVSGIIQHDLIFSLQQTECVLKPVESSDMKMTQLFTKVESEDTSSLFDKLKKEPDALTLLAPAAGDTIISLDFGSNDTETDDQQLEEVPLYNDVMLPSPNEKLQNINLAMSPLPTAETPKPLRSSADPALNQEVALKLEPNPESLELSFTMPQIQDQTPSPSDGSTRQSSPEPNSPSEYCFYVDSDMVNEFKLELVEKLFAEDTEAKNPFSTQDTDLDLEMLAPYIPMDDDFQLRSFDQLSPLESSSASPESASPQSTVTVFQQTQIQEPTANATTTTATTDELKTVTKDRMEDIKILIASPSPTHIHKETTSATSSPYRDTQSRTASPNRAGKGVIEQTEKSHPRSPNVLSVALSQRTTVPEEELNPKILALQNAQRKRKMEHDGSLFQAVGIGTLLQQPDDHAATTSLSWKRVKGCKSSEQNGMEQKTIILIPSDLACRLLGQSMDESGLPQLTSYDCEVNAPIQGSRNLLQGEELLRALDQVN
Sequence of Hepatocyte nuclear factor 6 (Homo sapiens) (Q9UBC0 whole entry, looked up, the tested form may be a part): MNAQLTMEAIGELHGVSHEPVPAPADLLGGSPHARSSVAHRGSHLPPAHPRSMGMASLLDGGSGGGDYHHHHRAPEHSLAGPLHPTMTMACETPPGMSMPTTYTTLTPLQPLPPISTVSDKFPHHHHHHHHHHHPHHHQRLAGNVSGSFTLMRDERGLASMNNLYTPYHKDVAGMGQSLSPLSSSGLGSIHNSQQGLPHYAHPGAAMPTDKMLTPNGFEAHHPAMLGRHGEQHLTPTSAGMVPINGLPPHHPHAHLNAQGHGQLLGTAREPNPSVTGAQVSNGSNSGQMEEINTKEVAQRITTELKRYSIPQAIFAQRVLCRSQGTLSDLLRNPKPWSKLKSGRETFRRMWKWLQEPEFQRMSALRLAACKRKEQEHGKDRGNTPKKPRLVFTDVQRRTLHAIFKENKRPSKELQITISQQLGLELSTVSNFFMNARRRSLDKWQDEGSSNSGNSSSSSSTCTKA
Sequence of Paired box protein Pax-6 (Homo sapiens) (P26367 whole entry, looked up): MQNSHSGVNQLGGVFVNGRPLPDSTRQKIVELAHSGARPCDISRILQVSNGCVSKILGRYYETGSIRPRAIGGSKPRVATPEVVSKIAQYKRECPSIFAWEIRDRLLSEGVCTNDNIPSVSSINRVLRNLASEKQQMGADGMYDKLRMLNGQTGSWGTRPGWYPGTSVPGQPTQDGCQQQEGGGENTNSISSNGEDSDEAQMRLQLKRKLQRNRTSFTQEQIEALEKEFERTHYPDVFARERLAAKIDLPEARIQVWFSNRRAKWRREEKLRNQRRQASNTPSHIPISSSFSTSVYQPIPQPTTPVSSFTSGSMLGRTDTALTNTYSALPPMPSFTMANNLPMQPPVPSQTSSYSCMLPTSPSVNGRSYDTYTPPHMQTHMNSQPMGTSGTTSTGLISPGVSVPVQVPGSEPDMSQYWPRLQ
Sequence of Heat shock factor protein 1 (Homo sapiens) (Q00613 whole entry, looked up, the tested form may be a part): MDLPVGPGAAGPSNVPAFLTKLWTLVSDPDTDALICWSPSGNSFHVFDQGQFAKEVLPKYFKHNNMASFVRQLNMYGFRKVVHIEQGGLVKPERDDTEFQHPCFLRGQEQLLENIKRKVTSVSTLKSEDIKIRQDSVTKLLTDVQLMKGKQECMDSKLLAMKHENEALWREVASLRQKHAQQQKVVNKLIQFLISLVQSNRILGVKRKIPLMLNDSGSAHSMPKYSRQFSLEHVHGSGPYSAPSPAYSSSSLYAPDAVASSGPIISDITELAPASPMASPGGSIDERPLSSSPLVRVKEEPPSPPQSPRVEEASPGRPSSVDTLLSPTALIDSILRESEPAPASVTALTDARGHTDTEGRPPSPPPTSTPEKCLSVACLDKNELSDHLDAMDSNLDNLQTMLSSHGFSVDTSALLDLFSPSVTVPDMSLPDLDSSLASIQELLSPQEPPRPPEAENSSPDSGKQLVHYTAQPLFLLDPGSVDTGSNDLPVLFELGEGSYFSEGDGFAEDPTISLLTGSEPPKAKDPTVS

With `O=C1OC(=O)c2c(Br)c(Br)c(Br)c(Br)c21`, the call in assay [1], in assay [2], in assay [3], in assay [4], in assay [5] and in assay [6] was inactive. Also, the outcome in assay [7] and in assay [8] was inactive.

As for `CC(C)OCCO`, the molecule was classed as inactive in assay [1], in assay [2], in assay [3], in assay [9], in assay [4] and in [6]. The outcome in assay [7] and in assay [8] was inactive.

Turning to `Cc1cc(S(=O)(=O)O)ccc1N=Nc1c(O)ccc2ccccc12`, the outcome in assay [1], in [2], in assay [3], in assay [9], in assay [4] and in assay [5] was inactive. The molecule was called inactive in assay [6] and in assay [8].

On to `CCCCCCC(=O)c1ccccc1`, for which the molecule was classed as inactive in [1], in assay [2], in assay [9], in assay [4], in assay [5] and in [6]. Besides, the result in [7] and in assay [8] was inactive.

Consider `O=C(O)c1cccnc1C(=O)O`, for which the call in [1], in assay [2], in assay [3], in assay [4], in [5] and in [6] was inactive. Besides, the molecule was classed as inactive in [8].

Take `CC(C)NCC(O)COc1ccc(CC(N)=O)cc1` (centres undefined): the call in assay [1], in [2], in assay [3], in assay [4], in [6] and in assay [8] was inactive.

On to `COS(=O)(=O)O`, for which the call in [1], in assay [2], in assay [3], in assay [9], in assay [4] and in assay [6] was inactive. Also, the result in assay [7] and in [8] was inactive.

Regarding `Nc1ccccc1[N+](=O)[O-]`, the call in [1], in assay [2], in assay [3], in assay [9], in assay [4] and in [6] was inactive. The result in assay [8] was inactive.

Turning to `CCCC(=O)c1ccccc1`, the outcome in assay [1], in assay [2], in assay [3], in assay [4], in assay [5] and in assay [6] was inactive. The outcome in [7] and in [8] was inactive.

Take `Cc1ncc([N+](=O)[O-])n1CCO`: the molecule was called inactive in [1], in assay [2], in assay [3], in assay [4], in assay [5] and in assay [6]. For the same molecule, the result in [7] and in assay [8] was inactive.

By AC50 is commonly meant the concentration at which the activity in the assay is half-maximal. For `O=C(CS)OCCOC(=O)CS`, the AC50 in assay [1] was 57.8 µM (active). For the same molecule, the call in [2], in assay [3], in [4], in [5], in assay [6] and in assay [7] was inactive. Further, in [8], the molecule was classed as inactive.

As for `CCCCC1(COC(=O)CCC(=O)O)C(=O)N(c2ccccc2)N(c2ccccc2)C1=O`, the outcome in assay [1], in [2], in [3], in [4], in assay [5] and in assay [6] was inactive. In addition, the molecule was classed as inactive in [8].

For the molecule `Cc1ncc[nH]1`, the outcome in assay [1], in [2], in [3], in assay [4], in assay [5] and in assay [6] was inactive. Further, the outcome in assay [8] was inactive.

As for `CC1CCC(C(C)C)C(O)C1` (centres undefined), the molecule was classed as inactive in assay [1], in [2], in assay [3], in assay [9], in [4] and in assay [6]. Also, the result in assay [7] and in [8] was inactive.

Regarding `OCc1cccc(Oc2ccccc2)c1`, the result in [1], in assay [2], in assay [9], in assay [4], in assay [5] and in [6] was inactive. Further, the outcome in [7] and in assay [8] was inactive.

As to `Brc1ccc(Br)c(Br)c1`, the molecule was called inactive in [1], in [2], in assay [3], in [9], in assay [4] and in assay [6]. In assay [8], the molecule was classed as inactive.

With `CCCCCCCCCCCC(=O)OCC(O)CO` (centres undefined), the outcome in assay [1], in assay [2], in assay [3], in assay [4], in assay [6] and in assay [7] was inactive. For the same molecule, the molecule was called inactive in assay [8].

Turning to `CCOC(=O)c1ccc(N)cc1`, the result in assay [1], in [2], in assay [3], in assay [4], in assay [6] and in assay [7] was inactive. Besides, the molecule was called inactive in assay [8]. In addition, the AC50 in assay [5] was 25.7 µM (active).

With `CCC(=O)OCCOc1ccccc1`, the outcome in assay [1], in assay [2], in [3], in [4], in assay [5] and in [6] was inactive. Moreover, the molecule was classed as inactive in [8].

For the molecule `Oc1ccc2cc(SSc3ccc4cc(O)ccc4c3)ccc2c1`, the AC50 in assay [1] was 100 µM (active); in assay [5], 78.1 µM (active); in assay [6], 34.8 µM (active); in assay [8] it was 27.1 µM (active). Moreover, the call in [2], in assay [3], in assay [4] and in assay [7] was inactive.

As to `O=CN1CCOCC1`, the molecule was called inactive in assay [1], in assay [2], in assay [3], in assay [4], in assay [5] and in assay [6]. Besides, in [8], the result was inactive. For the same molecule, the AC50 in assay [9] was 51.7 µM (active).

Consider `COC(=O)C=C(C)CCC=C(C)C`, for which the call in assay [1], in [2], in [3], in assay [9], in [4] and in [6] was inactive. In addition, in assay [8], the molecule was classed as inactive.

With `Cc1[nH]c(=O)c(C#N)cc1-c1ccncc1`, the call in assay [1], in assay [2], in [3], in [4], in assay [5] and in assay [6] was inactive. Moreover, the result in assay [7] and in assay [8] was inactive.

As to `CCOc1ccc(NC(=O)CC(C)=O)cc1`, the outcome in assay [1], in assay [2], in [3], in [4], in [6] and in [7] was inactive. Further, the result in assay [8] was inactive. Also, the AC50 in assay [9] was 30.4 µM (active).

On to `C[Si](C)(C)O[Si](C)(C)C`, for which the outcome in assay [1], in assay [2], in assay [3], in assay [9], in [4] and in assay [5] was inactive. Besides, the call in assay [6] and in assay [8] was inactive.

Turning to `CCCCCCCCCCCC(=O)OC[C@@H](O)[C@H]1OC[C@H](O)[C@H]1O`, the call in [1], in assay [2], in assay [9], in [4], in [5] and in assay [6] was inactive. Further, the result in assay [7] and in assay [8] was inactive.

As to `CC(=O)CC(=O)Nc1ccc(C)cc1C`, the result in assay [1], in assay [3], in [9], in assay [4], in assay [6] and in assay [7] was inactive. Also, the call in assay [8] was inactive.

As to `Nc1c(S(=O)(=O)O)cc(Br)c2c1C(=O)c1ccccc1C2=O`, the call in [2], in assay [3], in [4], in assay [5] and in assay [8] was inactive. Besides, the AC50 in assay [6] was 58 µM (active).

Take `C[C@@H]1CCN(C(=O)[C@H](CCCN=C(N)N)NS(=O)(=O)c2cccc3c2NC[C@H](C)C3)[C@@H](C(=O)O)C1`: the molecule was called inactive in [1], in assay [9], in assay [4], in assay [5], in assay [6] and in assay [7]. For the same molecule, the call in assay [8] was inactive.

Turning to `COc1ccc(CCO)cc1`, the molecule was classed as inactive in assay [1], in [2], in [9], in assay [4], in assay [5] and in assay [6]. Also, the result in [7] and in assay [8] was inactive.

Regarding `O=C(Nc1ccc2c(O)c(N=Nc3ccc(N=Nc4ccc(S(=O)(=O)O)cc4)cc3)c(S(=O)(=O)O)cc2c1)c1ccccc1`, the call in assay [2], in assay [3], in [9], in assay [4], in assay [5] and in assay [6] was inactive. For the same molecule, the result in assay [7] and in assay [8] was inactive.

The values above are taken from PubChem BioAssay (EPA / NIEHS).
